# A selection: hits, their analogues and other compounds. The true share with any hit is near 1.5%.
# Tb PGK inh: inhibitors of T. brucei phosphoglycerate kinase. actives 0.043% (n = 380,000). PGK/GAPDH coupled, Kinase-Glo luminescence, 60 min. Potency, µM (titrated, usually from 57.5 µM), inactives show at the top dose activity change, negative = inhibition, actives largely listed as inhibitors. AID 602233; also: potency is read from the fitted curve at half-maximal effect; % is scaled to controls: 0 for no effect and ±100 for the full control effect; nearly all actives have a fitted effect of over 60% in size
#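 Luminescent ATP detection (Kinase-Glo Plus) follows a 60-minute room-temperature incubation, with wells lacking PGK as controls. Buffer: 100 mM TEA (pH 7.6), 5 mM MgCl2, 0.01% Tween-20. Coupling enzyme GAPDH (100 nM final) supplies unstable 1,3-BPG in-well.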
# WRN helicase inh-1: WRN helicase (human) inhibition; Q14191; WRN helicase unwinding, fluorescent forked duplex, kinetic; Potency, µM (series often up to 114 µM), without a hit: top-dose activity change, negative = inhibition, usual class: inhibitors; actives 0.46% (n = 360,000); AID 651768; also: potency is read from the fitted curve at half-maximal effect; % is scaled to controls: 0 for no effect and ±100 for the full control effect; nearly all actives have a fitted effect of over 55% in size
#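 Kinetic fluorescence helicase assay: unwinding of a quenched forked DNA duplex (100 nM final) with 2 mM ATP final raises red fluorescence (525/598 nm). Compounds sat 15 min at room temperature with 20 nM WRN beforehand.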
# TDP1 inh: blocks human tyrosyl-DNA phosphodiesterase 1; recombinant TDP1, AlphaScreen DNA substrate cleavage; Potency, µM (top dose mostly 130 µM), without a hit: at the highest dose activity change, negative = inhibition, hits mostly inhibitors; actives 0.28% (n = 350,000); AID 485290; also: potency is read from the fitted curve at half-maximal effect; % is scaled to controls: 0 for no effect and ±100 for the full control effect; nearly all actives have a fitted effect of over 40% in size
#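 AlphaScreen read-out: signal falls as enzyme removes the 3' tyrosine-FITC from a 5'-biotinylated DNA oligo (15 nM, 5 min, RT). Enzyme was E. coli-made recombinant Tdp1 at 1 nM, exposed to compound for 15 min beforehand; beads 10 ug/ml, 10 min.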
# Tb PFK inh: T. brucei PFK enzyme inhibition; O15648; actives 0.17% (n = 330,000); Potency, µM (titrated, usually from 57.5 µM), without a hit: top-dose activity, negative = inhibition, most hits filed as inhibitors; AID 485367; T. brucei PFK, ADP-Glo luminescence;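 also: potency is read from the fitted curve at half-maximal effect; 0% = uninhibited 1x PFK enzyme wells and -100% = no-enzyme wells; nearly all actives have a fitted effect of over 60% in size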
#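 Compounds were pin-transferred as a titration series up to 57 uM into substrate buffer (0.5 mM F6P, 0.1 mM ATP, pH 8.0), then 1.25 nM PFK was added and reactions ran 45 min before ADP-Glo detection.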
# FEN1 inh: inhibitors of human flap endonuclease 1; Recombinant FEN1 flap cleavage, fluorescence, 15 min; Potency, µM (highest dose often 114 µM), for inactives: at the top dose activity change, negative = inhibition, actives largely listed as inhibitors; actives 0.35% (n = 390,000); also: potency is read from the fitted curve at half-maximal effect; % is scaled to controls: 0 for no effect and ±100 for the full control effect; nearly all actives have a fitted effect of over 65% in size
#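 With each library titrated from low to high concentration, compounds met 10 nM FEN1 for 15 min at room temperature before 50 nM substrate was added; readings at 0 and 15 min fed four-parameter Hill curve fits.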
# PI5P4Ka inh: blocks human PI5P4K alpha kinase activity; PI5P4Kalpha enzyme, ADP-Glo luminescence, 60 min; active compounds read low; AID 652105; actives 1.2% (n = 330,000); P48426; max response, %; active = max response of -50% or lower; inconclusive = between -30% and -50%; inactive = -30% or higher; also: value at the top dose of about 77 µM; % is scaled to controls: 0 for no effect and ±100 for the full control effect
#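 Controls without substrate or without enzyme flank wells where PI5P4Kalpha converts substrate using 5 microM ATP (final). Incubation lasts 60 minutes at room temperature; ADP formed is read by ADP-Glo luminescence.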
# WRN helicase inh-2: WRN helicase inhibition, cherry-pick retest; WRN helicase DNA unwinding, fluorescence kinetic; actives 63% (n = 610); Potency, µM (titrated, usually from 57.1 µM), inactives show at the highest dose activity, negative = inhibition, most hits filed as inhibitors; shares compounds with WRN helicase inh-1; also: potency is read from the fitted curve at half-maximal effect; nearly all actives have a fitted effect of over 65% in size
# TO displacement: DNA binding via thiazole orange displacement. actives 10% (n = 610). Potency, µM (series often up to 57.1 µM), for the others: at the highest dose activity change, negative = inhibition, usual class: inhibitors. shares compounds with WRN helicase inh-1. thiazole orange DNA binding displacement, fluorescence. AID 720499;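 also: drop in dye fluorescence marks compound binding to DNA; potency is read from the fitted curve at half-maximal effect; % is scaled to controls: 0 for no effect and ±100 for the full control effect; nearly all actives have a fitted effect of over 60% in size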
# BLM helicase inh: blocks human BLM helicase in WRN counterscreen; AID 720503; Recombinant BLM helicase DNA unwinding, red fluorescence; actives 60% (n = 610); Potency, µM (top dose mostly 57.1 µM), without a hit: at the highest dose activity change, negative = inhibition, usual class: inhibitors; shares compounds with WRN helicase inh-1; also: potency is read from the fitted curve at half-maximal effect; nearly all actives have a fitted effect of over 60% in size
# Target sequence (P54132 whole entry, looked up): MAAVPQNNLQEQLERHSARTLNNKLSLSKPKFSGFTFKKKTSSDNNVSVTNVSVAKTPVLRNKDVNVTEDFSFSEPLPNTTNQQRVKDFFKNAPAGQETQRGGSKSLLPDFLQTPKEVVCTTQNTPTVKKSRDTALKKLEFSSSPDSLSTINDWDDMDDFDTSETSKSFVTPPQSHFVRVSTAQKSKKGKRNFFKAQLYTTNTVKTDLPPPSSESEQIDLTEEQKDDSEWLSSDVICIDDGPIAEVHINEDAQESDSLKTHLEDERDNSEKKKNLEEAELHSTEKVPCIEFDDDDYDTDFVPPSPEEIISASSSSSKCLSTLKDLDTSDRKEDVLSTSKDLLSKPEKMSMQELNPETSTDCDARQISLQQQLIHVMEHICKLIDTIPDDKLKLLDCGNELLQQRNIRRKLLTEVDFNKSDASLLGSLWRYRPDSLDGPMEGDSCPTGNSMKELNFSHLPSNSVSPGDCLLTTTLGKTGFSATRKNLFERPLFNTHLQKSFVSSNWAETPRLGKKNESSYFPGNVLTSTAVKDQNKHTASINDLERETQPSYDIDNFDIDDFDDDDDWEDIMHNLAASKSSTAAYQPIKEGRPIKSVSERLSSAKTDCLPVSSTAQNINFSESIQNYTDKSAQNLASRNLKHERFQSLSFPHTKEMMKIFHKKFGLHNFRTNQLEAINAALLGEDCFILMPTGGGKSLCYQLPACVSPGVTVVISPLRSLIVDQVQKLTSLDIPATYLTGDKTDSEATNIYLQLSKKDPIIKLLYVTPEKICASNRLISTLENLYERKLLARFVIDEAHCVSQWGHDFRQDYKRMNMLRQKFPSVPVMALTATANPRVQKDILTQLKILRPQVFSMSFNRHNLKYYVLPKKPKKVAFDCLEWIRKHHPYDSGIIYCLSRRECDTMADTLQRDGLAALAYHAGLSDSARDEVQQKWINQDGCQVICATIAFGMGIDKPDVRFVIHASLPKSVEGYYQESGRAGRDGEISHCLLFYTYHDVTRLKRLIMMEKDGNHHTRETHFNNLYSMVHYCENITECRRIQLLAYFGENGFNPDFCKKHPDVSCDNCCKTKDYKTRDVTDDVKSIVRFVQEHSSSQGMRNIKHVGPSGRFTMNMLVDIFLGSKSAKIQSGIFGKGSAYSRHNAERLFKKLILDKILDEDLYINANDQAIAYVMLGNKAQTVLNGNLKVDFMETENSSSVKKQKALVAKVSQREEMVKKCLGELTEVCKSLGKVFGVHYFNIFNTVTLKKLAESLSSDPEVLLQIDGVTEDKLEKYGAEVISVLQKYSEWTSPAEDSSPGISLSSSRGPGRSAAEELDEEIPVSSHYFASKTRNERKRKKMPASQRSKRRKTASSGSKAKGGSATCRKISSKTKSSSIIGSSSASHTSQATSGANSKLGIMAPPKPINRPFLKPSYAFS
# The depositor's hits bear a star; i = inactive; ? = inconclusive; nt = no result shown; [ ] = remark or other dose. Unless noted, calls follow the shape of the dose curve; as a rule, active = well fitted curve in the direction sought with a large enough effect; inconclusive = small, poorly fitted or top-dose-only effect, or another doubt; inactive = no such curve, though single readings can be large; an effect the other way counts as inactive or inconclusive.
SMILES,Tb PGK inh,WRN helicase inh-1,TDP1 inh,Tb PFK inh,FEN1 inh,PI5P4Ka inh,WRN helicase inh-2,TO displacement,BLM helicase inh
O=C(Nc1cccc2cccnc12)c1ccc(Br)cc1,nt,nt,nt,nt,-27%,nt,nt,nt,nt
CC1CCCN(Cc2c(O)ccc3c2O/C(=C\c2ccco2)C3=O)C1 (centres undefined),-2%,35µM*,-9%,0%,?,?,-9%,331%,-27%
Cc1ccc(NC(=O)CN2C(=O)c3ccccc3Sc3ccc(C(=O)N4CCOCC4)cc32)cc1F,1%,nt,-4%,nt,10%,nt,nt,nt,nt
O=c1c(C(c2ccc(O)cc2)c2c(O)nc3n(c2=O)CCCS3)c(O)nc2n1CCCS2,-12%,?,?,?,8%,?,?,-3%,19µM*
COC(=O)C(CC(=O)c1ccc(Br)cc1)n1ccnc1 (centres undefined),nt,nt,8%,?,?,nt,-15%,-11%,?
COC(=O)c1cc(NC(=O)c2ccc3c(c2)NC(=O)c2ccccc2S3)cc(C(=O)OC)c1,-3%,nt,nt,-6%,2%,nt,14µM*,206%,1.9µM*
COc1ccc(Nc2nc(N)c3cc(OC)c(OC)cc3n2)cc1,0%,nt,-2%[12.3 µM],nt,?,nt,22µM*,?,22µM*
O=C1C(Cl)=C(NCCc2ccccc2)C(=O)c2ccccc21,-4%,28µM*,nt,nt,?,-85*,?,-20%,17µM*
COc1cc(/C=C2\C=Cc3ccccc32)ccc1N(C)C,nt,nt,nt,nt,-14%,nt,nt,nt,nt
COc1ccc(C(=O)Nc2nc(-c3ccc([N+](=O)[O-])cc3)c(-c3ccc(OC)cc3)s2)cc1,-10%,?,1%,-7%,-25%,7,-11%,5%,-11%
CC(C)(C)c1ccc(OCC2CO2)cc1 (centres undefined),nt,nt,9%,nt,nt,nt,nt,nt,nt
CCCCCCCC/C=C\CCCCCCCC(=O)N(CCO)CCO,nt,nt,5%,nt,nt,nt,nt,nt,nt
CC(C)(C)N(Cc1ccc2c(c1)OCO2)C(=O)/C=C\S(=O)c1ccccc1 (centres undefined),-1%,?,nt,nt,-11%,-1,12µM*,-12%,24µM*
CCN1/C(=C/C=C/C=C/C=C/c2sc3ccccc3[n+]2CC)Sc2ccccc21,-8%,-30%,nt,6%,-17%,?,nt,nt,nt
O=C(O)c1ccccc1-c1c2ccc(=O)cc-2oc2cc(O)ccc12,nt,nt,29%,nt,nt,nt,nt,nt,nt
O=C(Nc1ccccc1)c1ccc(S(=O)(=O)NCc2ccco2)cc1,-8%,-26%,2%,7%,1%,-1,nt,nt,nt
COc1ccc(C(=O)Nc2nc3c(s2)CCc2cc(OC)ccc2-3)cc1,nt,nt,0%,nt,-12%,nt,nt,nt,nt
N[C@H](C(=O)O)c1ccc(O)c(C(=O)O)c1,nt,nt,14%[56.1 µM],nt,nt,nt,nt,nt,nt
Cc1cc(SCc2cccc([N+](=O)[O-])c2)nc(=O)[nH]1,0%,-11%,-9%,-19%,1%,?,nt,nt,nt
COC(=O)c1ccc(O)cc1,3%,-5%,5%,-8%,7%,2,nt,nt,nt
CCc1[nH]c(=O)[nH]c1C(C)S(=O)(=O)c1ccc(C)cc1 (centres undefined),-4%,?,7%,-22%,-13%,-4,2%,1%,?
CS(=O)(=O)c1ccc(NC(=O)COc2ccccc2C(=O)Nc2ccccc2)cc1,nt,nt,nt,nt,1%,nt,nt,nt,nt
Cc1ccc(CCNC(=O)Cn2nc(C)c3c(C)n(-c4ccc(C)cc4)nc3c2=O)cc1,11%,nt,3%,nt,8%,nt,nt,nt,nt
COc1ccc(/C=C2/C(=O)ON=C2C)cc1Cl,i,?,nt,0%,-1%,-19,-8%,-7%,3%
O=C1CCCC2=C1C1(CCCC1)N=C(Nc1nc3cc(Cl)ccc3o1)N2,nt,nt,0%,nt,nt,nt,nt,nt,nt
SMILES,Tb PGK inh,WRN helicase inh-1,TDP1 inh,Tb PFK inh,FEN1 inh,PI5P4Ka inh,WRN helicase inh-2,TO displacement,BLM helicase inh
COC(=O)C(NNc1ccccc1)(NC(=O)c1ccc(F)cc1)C(F)(F)F (centres undefined),8%,-1%,12%,-3%,-13%,nt,nt,nt,nt
C#CCOCCOCCOCCNc1nc(N2CCN(C(=O)[C@H](CCCN=C(N)N)n3cc(C(N)[C@@H](C)CC)nn3)CC2)nc(N2CCN(C(=O)[C@H](CC(N)=O)n3cc([C@@H](N)C(C)C)nn3)CC2)n1 (some centres undefined),0%,-2%,0%,0%,-13%,21,nt,nt,nt
C#CCOc1ccc(/C=C2/C(=O)ON=C2C)cc1Br,i,?,nt,-3%,-2%,-27,-20%,-7%,?
O=C(CNC(=O)c1cccnc1)c1ccc(F)cc1,nt,nt,nt,nt,11%,nt,nt,nt,nt
Cc1n[nH]c(=S)n(NC(=O)/C=C/C(=O)Nn2c(=S)[nH]nc(C)c2=O)c1=O,?,18µM*,?,-20%,45µM*,?,?,-15%,22µM*
N#Cc1c(-c2ccc(Cl)c([N+](=O)[O-])c2)no[n+]1[O-],nt,nt,nt,nt,nt,nt,19µM*,-13%,22µM*
COc1ccc(S(=O)(=O)N2CCOCC2)cc1NC(=O)COC(=O)c1[nH]c(C)c(C(C)=O)c1C,1%,-24%,2%,2%,-4%,-1,nt,nt,nt
O=C(CCSCCC(=O)NCc1ccco1)NCc1ccco1,-17%,13µM*,-9%,?,7%,?,22µM*,-13%,17µM*
COC(=O)/C=C\CCc1coc(/C=C\CNC(=O)OC)n1,nt,nt,7%[21 µM],nt,nt,nt,nt,nt,nt
COC(=O)c1ccc(CCc2cc(O)c(Br)cc2O)cc1,i,25µM*,nt,nt,8%,-52*,-27%,-11%,?
CC(C)C[C@H](NC(=O)[C@@H]1CCCN1C(=O)[C@H](Cc1ccccc1)NC(=O)[C@H](C)NC(=O)[C@H](CCC(=O)O)NC(=O)[C@H](C)NC(=O)[C@H](CO)NC(=O)[C@H](CCC(=O)O)NC(=O)[C@H](CC(=O)O)NC(=O)[C@H](CCC(=O)O)NC(=O)[C@H](C)NC(=O)CNC(=O)[C@H](CC(N)=O)NC(=O)[C@@H]1CCCN1C(=O)[C@H](Cc1ccc(O)cc1)NC(=O)[C@@H](NC(=O)[C@H](CCCCN)NC(=O)[C@@H](NC(=O)[C@@H]1CCCN1C(=O)[C@@H](N)CCCNC(=N)N)C(C)C)C(C)C)C(=O)N[C@@H](CCC(=O)O)C(=O)N[C@@H](Cc1ccccc1)C(=O)O,nt,nt,7%,nt,nt,nt,nt,nt,nt
O=C(CSc1nc(NS(=O)(=O)c2ccccc2)cc(=O)[nH]1)Nc1ccccc1Cl,3%,-12%,4%,-2%,2%,-23,nt,nt,nt
O=C(O)c1ccc2c(c1)ncn2-c1ccc(F)c(F)c1,3%,nt,5%,nt,14%,nt,nt,nt,nt
CC(C)(C)[C@@H]1C=C(C(=O)N2CCOCC2)O[C@H](OCc2ccc(CO)cc2)C1,i,2%,1%,0%,-4%,1,nt,nt,nt
